HIV TAR-Tat – HIV-1 TAR-Tat binding disruption | HIV-1 TAR RNA, Tat peptide displacement FRET; stronger effect = higher value | z-score (concentration not given with the values) | actives 0.6% (n = 100,000) | AID 1259389; active means z-score of 3 or more in at least 2 runs
CDC25B CDK2 inh – human CDC25B-CDK2/CyclinA binding inhibition; HTRF CDC25B-CDK2/CyclinA binding, anti-His/anti-Flag; stronger effect = higher value; z-score (concentration not given with the values); actives 0.72% (n = 94,000); in the data active means z-score above about 3.2
The depositor's hits bear a star. Rows were chosen to be rich in hits. Some 0.93% of all compounds tested hit in one or more screens of this group.

For Cc1csc(NC(=O)CSc2nnc(-c3cc4ccccc4o3)n2-c2ccccc2)n1 the results were HIV TAR-Tat 1.31.
`O=C(Cn1c(=O)oc2cc(Cl)ccc21)NC1CCCc2ccccc21` (configuration not stated) gave CDC25B CDK2 inh -0.41.
`COc1ccc(-c2nc(-c3cccs3)c(-c3cccs3)[nH]2)cc1O` gave HIV TAR-Tat 1.25 and CDC25B CDK2 inh 18.3*.
COc1cccc2c1NC(C(=O)O)C1CC=CC21 (configuration not stated) was read as HIV TAR-Tat 41.8* and CDC25B CDK2 inh 0.71.
Screening c1coc(-c2nc3ccccc3nc2-c2ccco2)c1 returned CDC25B CDK2 inh -0.23.
CS(=O)(=O)c1ccc(-c2ccc(NC(=O)C3CCCC3)cc2)nn1 was read as HIV TAR-Tat -0.18.
`N[C@H](C(=O)O)[C@H]1C[C@@H]1C(=O)O` gave CDC25B CDK2 inh 7.72*.
C[C@H](Cc1ccc(O)c(O)c1)[C@@H](C)Cc1ccc(O)c(O)c1 was read as CDC25B CDK2 inh -0.68.
Screening Cc1c(C(=O)O)sc2ncnc(Nc3ccccc3)c12 returned HIV TAR-Tat -8.32.
`O=S(=O)(Nc1ccc(-c2ccno2)cc1)c1ccc(-c2cnc(C3CC3)o2)cc1` gave HIV TAR-Tat 0.8.
For Cc1c(C(=O)O)sc2ncnc(Nc3ccc4c(c3)OCCO4)c12 the results were HIV TAR-Tat 25*.
Screening Cc1ccnc(NS(=O)(=O)c2cc3c(cc2C)N(C)CCO3)c1 returned HIV TAR-Tat 2.27.
`CCOC(=O)[C@@H]1Nc2ccc(C(=O)O)cc2[C@@H]2C=CC[C@H]12` gave HIV TAR-Tat 16.6* and CDC25B CDK2 inh 14.6*.
For CN1C2=C(C(=O)CC(C)(C)C2)C(c2cccs2)C2=C1CC(C)(C)CC2=O the results were CDC25B CDK2 inh 16*.
Screening O=C(O)c1cc2ccccc2nc1-c1ccco1 returned HIV TAR-Tat 34.6* and CDC25B CDK2 inh 0.87.
`NC(N)=NS(=O)(=O)c1ccc(N/C=C\C(=O)c2ccc(F)cc2)cc1` gave CDC25B CDK2 inh -1.58.
O=c1[nH]c(SCc2ccccc2F)nc2c1CCC2 was read as HIV TAR-Tat 0.61 and CDC25B CDK2 inh -1.69.
For CCCCCCn1c(CCNC(=O)C(C)(C)C)nc2ccccc21 the results were HIV TAR-Tat 2.55 and CDC25B CDK2 inh -1.75.
Fc1cccc(CSc2ccc(-c3cccnc3)nn2)c1 was read as HIV TAR-Tat -0.56.
`CC1CSc2ccc(S(=O)(=O)Nc3ccc4c(c3)OCCO4)cc2NC1=O` (configuration not stated) gave HIV TAR-Tat 0.93.
O=C(O[C@@H]1Cc2c(O)cc(O)cc2O[C@@H]1c1cc(O)c(O)c(O)c1)c1cc(O)c(O)c(O)c1 was read as HIV TAR-Tat 25.1*.
Screening O=C(CSc1n[nH]c(-c2ccco2)n1)c1ccc(Cl)cc1 returned HIV TAR-Tat 17* and CDC25B CDK2 inh -2.18.
C(=C\c1ccc2c(c1)OCO2)/C1=NN(c2ccccc2)C(c2ccc3c(c2)OCO3)C1 (configuration not stated) was read as HIV TAR-Tat 0.32 and CDC25B CDK2 inh 15.6*.
For Cn1c(=O)c2c(c3ccccc31)OC(=O)CC2c1ccco1 (configuration not stated) the results were HIV TAR-Tat 14.2* and CDC25B CDK2 inh -0.48.
CC(=O)N1N=C(c2cc(C)nc3ccccc23)OC1c1cccs1 (configuration not stated) was read as HIV TAR-Tat 3.84*.
Screening CCOc1ccccc1CNS(=O)(=O)c1cc(-c2cc(C)no2)ccc1C(C)C returned HIV TAR-Tat 0.11.
For N#CC1=C2SCN(Cc3ccco3)CN2C(=O)CC1c1ccc(OCc2ccccc2)cc1 (configuration not stated) the results were HIV TAR-Tat 0.22 and CDC25B CDK2 inh -1.75.
Screening COc1ccc2c(C(=O)O)cc(=O)[nH]c2c1 returned HIV TAR-Tat -0.28 and CDC25B CDK2 inh -1.18.
`COC(=O)C1C(=O)C2=C(CC1C)NC(C)=C(C(=O)OC1CCCCC1)C2c1ccc(OC)c(O)c1` (configuration not stated) gave HIV TAR-Tat 0.21 and CDC25B CDK2 inh 0.18.
`CC(=O)N1N=C(c2cc(C3CC3)nc3ccccc23)OC1c1ccccc1` (configuration not stated) gave HIV TAR-Tat 1.57.
`CCOC(=O)CN1C2=NCCN2C(=O)c2c1sc1c2CCCC1` gave HIV TAR-Tat -1.16 and CDC25B CDK2 inh -0.07.
`COc1ccccc1-n1c(C)c(C)c2c1ncn1nc(-c3cccs3)nc21` gave HIV TAR-Tat -0.94 and CDC25B CDK2 inh -1.05.
Oc1cc(O)c2c(c1)O[C@H](c1ccc(O)c(O)c1)[C@H](O)C2 was read as HIV TAR-Tat 24*.
For COc1ccc(S(=O)(=O)c2cnc3cc(OC)c(OC)cc3c2N2CCCCC2)cc1 the results were HIV TAR-Tat 1.58 and CDC25B CDK2 inh -2.03.
Cc1ccc(S(=O)(=O)N2CCN(S(=O)(=O)c3ccc4c(ccn4C)c3)CC2)c2nsnc12 was read as HIV TAR-Tat -0.17.
For COc1cc(C2Nc3cccc4cccc(c34)N2)cc(OC)c1OC the results were CDC25B CDK2 inh -1.38.
`COc1cc(CNc2ccc3[nH]c(=O)[nH]c3c2)cc(Br)c1OCc1cccs1` gave CDC25B CDK2 inh 8.87*.
Screening O=C1CCCc2cc(S(=O)(=O)NCCc3ccco3)ccc2N1 returned HIV TAR-Tat 0.13.
O=C(CSC1=NS(=O)(=O)c2ccccc2N1)OCc1ccccc1 was read as HIV TAR-Tat 0.87.
For Cc1ccc(-c2c(NC3CCCC(C)C3C)c(=O)c2=O)cc1C (configuration not stated) the results were HIV TAR-Tat 1.92.
Screening O=c1c(O)c(-c2cc(O)c(O)c(O)c2)oc2cc(O)cc(O)c12 returned HIV TAR-Tat 38* and CDC25B CDK2 inh -0.86.
For Fc1ccc(-c2noc3ncnc(Nc4cccc(Cl)c4)c23)cc1 the results were HIV TAR-Tat -0.52.
O=C(CSc1n[nH]c(-c2ccccc2)n1)c1ccc(Cl)cc1 was read as CDC25B CDK2 inh -1.38.
Cc1ccc(S(=O)(=O)N2CCCC(c3nc(-c4ccc(Cl)cc4)no3)C2)cc1C (configuration not stated) was read as HIV TAR-Tat 1.65.
COc1ccc(C(=O)OCc2cc(=O)n3c(C)csc3n2)cc1 was read as HIV TAR-Tat 0.76.
Screening CN(C)c1cc(NCCN2CCCCC2)c2c3c(onc13)-c1ccccc1C2=O returned HIV TAR-Tat 0.47 and CDC25B CDK2 inh 2.59.
Screening Cc1ccc(CN2C(=O)N(c3cc(C)cc(C)c3)C3CS(=O)(=O)CC32)cc1 (configuration not stated) returned HIV TAR-Tat 0.34.
CNC(=O)c1c(NC(=O)c2cc(OC)cc(OC)c2)sc2c1CCC2 was read as HIV TAR-Tat 0.19.
